From the supplement of paper PMC7411640 come the findings set out here.

Where a name gives a salt, the structure may show the parent alone.

This test has as its system MDA-MB-468. In words: phospho-S6 immunofluorescence (DAPI-normalised), per-plate z-score; higher = higher phospho-S6 signal (less pathway suppression). The conditions noted are these: 24 h. How it is done: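 GPCR-targeted compound library (MedChemExpress HY-L006) tested on MDA-MB-468 PTEN-null TNBC cells in 384-well plates at 0.1, 1 or 10 uM, combined with vehicle, GDC0941 450 nM or lapatinib 1 uM, for 24 h. Phospho-S6 (S240/244) immunofluorescence normalised to DAPI and expressed as a per-plate z-score; values are the mean of biological triplicates.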

Regarding `CN1CCC(=C2c3ccccc3C=Cc3ccccc32)CC1` [Cyproheptadine (hydrochloride sesquihydrate)] (compound 10 µM), the “phospho-S6 immunofluorescence (z-score)” value runs as follows: (co-treatment: GDC0941 450 nM) 0.49; (co-treatment: lapatinib 1 uM) -0.96; (co-treatment: vehicle) -0.87.

Turning to `CN1N=C2CCN(C(=O)[C@@H](COCc3ccccc3)NC(=O)C(C)(C)N)C[C@@]2(Cc2ccccc2)C1=O` [Capromorelin (Tartrate)] (compound 10 µM), the “phospho-S6 immunofluorescence (z-score)” value (co-treatment: GDC0941 450 nM) is -0.05, the “phospho-S6 immunofluorescence (z-score)” value (co-treatment: lapatinib 1 uM) was -0.67 and the “phospho-S6 immunofluorescence (z-score)” value (co-treatment: vehicle) is -0.14.

For `CN1[C@@H]2CC[C@H]1C[C@@H](OC(=O)C(O)c1ccccc1)C2` (some centres undefined) [Homatropine (Bromide)] (compound 10 µM), the “phospho-S6 immunofluorescence (z-score)” value was -0.26 (co-treatment: GDC0941 450 nM), 0.08 (co-treatment: lapatinib 1 uM) and 0.37 (co-treatment: vehicle).

For the molecule `NC(=O)CC[C@H](N)C(=O)O` [L-Glutamine] (compound 10 µM), the “phospho-S6 immunofluorescence (z-score)” value is -0.23 (co-treatment: GDC0941 450 nM), -0.64 (co-treatment: lapatinib 1 uM) and -0.12 (co-treatment: vehicle).

For the molecule `c1ccc(CC2=NCCN2)cc1` [Tolazoline (hydrochloride)] (compound 10 µM), the “phospho-S6 immunofluorescence (z-score)” value runs as follows: (co-treatment: GDC0941 450 nM) 1.08; (co-treatment: lapatinib 1 uM) 0.41; (co-treatment: vehicle) 0.92.

Consider `COc1cc2c(cc1OC)-c1cc3ccc4c(c3c[n+]1CC2)OCO4` [Epiberberine (chloride)] (compound 10 µM), for which the “phospho-S6 immunofluorescence (z-score)” value was -0.39 (co-treatment: GDC0941 450 nM), 0.22 (co-treatment: lapatinib 1 uM) and 1.66 (co-treatment: vehicle).

`CC(C(=O)Nc1cc(C#N)ccc1CCCC(=O)O)c1ccc(F)c2ccccc12` (centres undefined) (compound 10 µM): the “phospho-S6 immunofluorescence (z-score)” value by setting is: (co-treatment: GDC0941 450 nM) -3.03; (co-treatment: lapatinib 1 uM) -2.8; (co-treatment: vehicle) -0.03.

Regarding `CCCCC[C@H](O)/C=C/[C@H]1[C@H](O)CC(=O)[C@@H]1CCCCCCC(=O)O` [Prostaglandin E1] (compound 10 µM), the “phospho-S6 immunofluorescence (z-score)” value is -0.04 (co-treatment: GDC0941 450 nM), 1.48 (co-treatment: lapatinib 1 uM) and -0.27 (co-treatment: vehicle).

On to `COc1ccc2cc(OCC3(C(=O)O)CN(C(=O)c4ccc(F)cc4)C3)ccc2c1` (compound 10 µM), for which the “phospho-S6 immunofluorescence (z-score)” value reads like this: (co-treatment: GDC0941 450 nM) -1.13; (co-treatment: lapatinib 1 uM) 0.61; (co-treatment: vehicle) 0.47.

Consider `CC[C@H](C)[C@H](NC(=O)[C@H](Cc1ccc(O)cc1)NC(=O)[C@@H](NC(=O)[C@H](CCCNC(=N)N)NC(=O)[C@@H](N)CC(=O)O)C(C)C)C(=O)N[C@@H](Cc1c[nH]cn1)C(=O)N1CCC[C@H]1C(=O)O` [Angiotensin (1-7)] (compound 10 µM), for which the “phospho-S6 immunofluorescence (z-score)” value was 0.11 (co-treatment: GDC0941 450 nM), 0.71 (co-treatment: lapatinib 1 uM) and -0.4 (co-treatment: vehicle).

Consider `CSc1ccc2c(c1)N(CCC1CCCCN1C)c1ccccc1S2` (centres undefined) [Thioridazine (hydrochloride)] (compound 10 µM), for which the “phospho-S6 immunofluorescence (z-score)” value is -5.09 (co-treatment: GDC0941 450 nM), -8.27 (co-treatment: lapatinib 1 uM) and -7.88 (co-treatment: vehicle).

Consider `CC(=O)Nc1cccc2c1c(Sc1ccc(Cl)cc1)c(C)n2CC(=O)O` (compound 10 µM), for which the “phospho-S6 immunofluorescence (z-score)” value is, setting by setting: (co-treatment: GDC0941 450 nM) 0.52; (co-treatment: lapatinib 1 uM) 0.08; (co-treatment: vehicle) -0.17.

For the molecule `O=C(c1ccc(F)cc1)N1CCC[C@H](c2nc(-c3ccc(F)cc3)no2)C1` (compound 10 µM), the “phospho-S6 immunofluorescence (z-score)” value runs as follows: (co-treatment: GDC0941 450 nM) -2.64; (co-treatment: lapatinib 1 uM) -3.29; (co-treatment: vehicle) -2.93.
